Shown are actives, neighbours in structure and some others; about 12% of the full set was active somewhere.
Pf growth 48h: inhibits P. falciparum growth in the first generation, 48 h. Potency, µM (highest dose often 28.7 µM), without a hit: top-dose activity change, negative = inhibition, usual class: inhibitors. P. falciparum luciferase growth in erythrocytes, 48 h. 310,000 compounds, 5.9% hits. AID 504832; note: % is set by controls: 0 for no effect and ±100 for the full control effect
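Read-out is firefly luciferase luminescence from an integrated reporter in P. falciparum, so falling signal marks reduced parasite growth. Infected erythrocytes were at 2% hematocrit and 0.1% parasitemia (final) in Albumax-supplemented RPMI 1640.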
Pf growth 96h: P. falciparum growth inhibition at 96 hour, primary screen for plastid delayed-death inhibitors. P. falciparum luciferase reporter growth, 96 h. Potency, µM (doses to about 28.7 µM), without a hit: at the top dose activity change, negative = inhibition, most hits filed as inhibitors. 320,000 compounds, 6.9% hits. AID 504834; note: % is set by controls: 0 for no effect and ±100 for the full control effect
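Erythrocytes infected with luciferase-expressing P. falciparum were dispensed at 2% hematocrit and 0.05% parasitemia (final), then incubated with compounds 96 hours at 37 C in 5% CO2. Luminescence after detection reagent addition reported growth.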
Sm TGR block: inhibitors of Schistosoma mansoni thioredoxin glutathione reductase. Q962Y6. purified TGR, DTNB reduction, TNB absorbance 405 nm. Potency, µM (doses to about 114 µM), for inactives: at the top dose activity change, negative = inhibition, hits mostly inhibitors. 360,000 compounds, 3% hits; note: % is set by controls: 0 for no effect and ±100 for the full control effect; nearly all actives have a fitted effect of over 60% in size
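Kinetic colorimetric format: TGR-catalysed, NADPH-driven DTNB reduction monitored via TNB absorbance. Enzyme dispensed at 20 nM; compound exposure 15 min at room temperature before reaction start.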
SARS PLP yeast: blocks SARS-CoV papain-like protease in a yeast assay | Potency, µM (titrated, usually from 32.9 µM), without a hit: top-dose activity, positive = growth rescue, hits mostly activators | S. cerevisiae expressing SARS-CoV PLpro, growth rescue | 330,000 compounds, 0.19% hits; calls by dose curve; note: 0% is about no effect; nearly all actives have a fitted effect of over 55% in size
An asterisk follows results filed as active; ? = inconclusive; · = no result shown. Unless noted, calls come from the whole dose curve; as a rule, active = well fitted curve in the direction sought with a large enough effect; inconclusive = small, poorly fitted or top-dose-only effect, or another doubt; inactive = no such curve, though single readings can be large; an effect the other way counts as inactive or inconclusive. Potency is the fitted concentration of half-maximal effect.

SMILES	Pf growth 48h	Pf growth 96h	Sm TGR block	SARS PLP yeast
Cc1noc(C)c1C(=O)OC(C)C(=O)NC(C)c1ccc(Cl)cc1Cl (stereo unspecified)	·	·	·	-1.3%
CC1CCC/C(=C(\C#N)c2nc(-c3cc4ccccc4oc3=O)cs2)C1 (stereo unspecified)	296.5%	6.57µM*	-7.8%	5.4%
CC(Sc1nnc(Cc2cccs2)n1C1CCCCC1)C(=O)NCc1ccco1 (stereo unspecified)	·	?	50.1µM*	-3.5%
COc1ccc(C(C(=O)NC2CCCCC2)N(C(=O)CCl)c2ccc(Cl)cc2)cc1 (stereo unspecified)	-4.6%	3.7µM*	1.58µM*	-9.5%
COC1OC(COC(=O)c2ccccc2)C(OC(=O)c2ccccc2)C1OC(=O)c1ccccc1 (stereo unspecified)	?	?	0.5%	1.8%
O=C(OC[C@H]1O[C@@H](OC(=O)c2cc(O)c(O)c(OC(=O)c3cc(O)c(O)c(O)c3)c2)[C@H](OC(=O)c2cc(O)c(O)c(OC(=O)c3cc(O)c(O)c(O)c3)c2)[C@@H](OC(=O)c2cc(O)c(O)c(OC(=O)c3cc(O)c(O)c(O)c3)c2)[C@@H]1OC(=O)c1cc(O)c(O)c(OC(=O)c2cc(O)c(O)c(O)c2)c1)c1cc(O)c(O)c(OC(=O)c2cc(O)c(O)c(O)c2)c1	?	9.28µM*	44.7µM*	4.5%
Cn1c(=O)oc2cc(S(=O)(=O)CCC(=O)N3CCN(c4cccc(Cl)c4)CC3)ccc21	·	·	3.8%	·
CN(C)C(C(=O)NC1CCCCC1)c1ccc(Cl)cc1 (stereo unspecified)	-19.0%	?	2.3%	4.6%
CCC(OC(=O)c1ccco1)C(=O)NC1CCCC1 (stereo unspecified)	26.3%	3.0%	-3.6%	-0.9%
COc1ccc(CCN(C(=O)C(F)(F)F)C(C(=O)NC2CCCC2)c2cccs2)cc1OC (stereo unspecified)	?	7.38µM*	-13.2%	-0.6%
O=Cc1s/c(=N\S(=O)(=O)c2ccccc2)n(CCCCl)c1Cl	3.8%	1.4%	0.631µM*	-7.6%
CC1(C)c2[nH]c3ccccc3c2C[C@H]2C(=O)N(CCCCCO)CC(=O)N21	?	-12.6%	12.5%	0.2%
CC(=O)c1ccc(NC(=O)C(C)Sc2nnc3ccccn23)cc1 (stereo unspecified)	?	9.28µM*	-8.5%	-7.1%
COP(=O)(c1ccc(N(C)C)cc1)C(O)c1ccccc1 (stereo unspecified)	?	?	11.5%	0.3%
Cc1ccc(C)c(N2CCN(C(=O)CCS(=O)(=O)c3ccc4c(c3)oc(=O)n4C)CC2)c1	?	?	39.8µM*	0.5%
CCOc1ccc(NC(=O)[C@H]2O[C@@H]3OC(C)(C)O[C@@H]3[C@H]3OC(C)(C)O[C@H]32)cc1	·	·	7.8%	·
C=CCOC(=O)C1=C(C)NC(=O)NC1c1cn(-c2ccccc2)nc1-c1cccs1 (stereo unspecified)	14.7µM*	?	-16.3%	-25.4%
CCN(CC)C(=O)/C(C#N)=C/c1cc(O)c(O)c([N+](=O)[O-])c1	-28.7%	?	·	·
CC(=O)c1c(C)[nH]c(C(=O)Nc2cccc(S(=O)(=O)N3CCCCC3)c2)c1C	9.28µM*	9.28µM*	4.6%	-1.3%
Cc1ccc(CNc2nc(C)nc3sc4c(c23)CCC4)cc1	-23.7%	?	-4.7%	-8.2%
COc1ccccc1N1CCN(S(=O)(=O)c2cc3[nH]c(=O)c(=O)[nH]c3cc2C)CC1	9.28µM*	?	-18.9%	0.3%
COC(CN(C(=O)CCl)C(C(=O)NC1CCCCC1)c1ccccc1C)OC (stereo unspecified)	14.7µM*	?	7.08µM*	-13.3%
CCOc1ccccc1N(C)C(=O)Cn1ncc2c([nH]c3ccc(C)cc32)c1=O	-14.8%	?	-2.4%	0.7%
O=C(NNC(=S)NC(=O)c1cccnc1)c1ccc(F)cc1	-0.8%	-63.7%	-17.0%	-1.7%
O=[N+]([O-])c1ccc(CNCCc2ccccc2)cc1	19.7%	13.1µM*	-20.2%	2.3%
SMILES	Pf growth 48h	Pf growth 96h	Sm TGR block	SARS PLP yeast
C#Cc1ccc([C@@H]2C=C(C(=O)OCC=C)O[C@H](OCC)[C@H]2CCCO)cc1	?	2.33µM*	-13.7%	0.1%
COc1ccc(/C=C/C(=O)NC(=S)NNC(=O)c2cnccn2)cc1	2.08µM*	?	-10.6%	?
CCc1ccc(CNC(=O)c2c(C)oc3ncn(CC(C)C)c(=O)c23)cc1	·	·	-1.9%	·
COc1ccc(CCN(C(=O)C(F)(F)F)C(C(=O)NC2CCCCC2)c2ccc(C)s2)cc1OC (stereo unspecified)	4.15µM*	?	-5.9%	0.4%
NC(=O)c1ccccc1OCC(=O)NS(=O)(=O)c1ccc(Cl)cc1	-2.7%	·	0.4%	4.0%
C(=C1/CCCC2=C1Nc1ncnn1C2c1ccccc1)/c1ccccc1 (stereo unspecified)	11.7µM*	-9.2%	0.501µM*	?
Cc1ccc2oc(-c3cccc(NC(=O)/C=C/c4cccc([N+](=O)[O-])c4)c3C)nc2c1	?	2.33µM*	0.0%	0.0%
COC(=O)[C@]1(C)N[C@H](CN(C)S(=O)(=O)c2ccc(C)cc2)[C@@H]2C(=O)N(Cc3ccccc3)C(=O)[C@@H]21	·	·	·	0.9%
CCn1c(C)cs/c1=N\S(=O)(=O)c1ccccc1	1.8%	85.9%	4.2%	7.8%
O=C(O)C(Cc1ccccc1)Nc1ccc([N+](=O)[O-])cc1[N+](=O)[O-] (stereo unspecified)	?	6.57µM*	-25.8%	0.7%
c1ccc2c(CNC3CCCCCC3)c[nH]c2c1	·	10.4µM*	-5.4%	?
CCOc1ccc(CNC(=O)C2CCN(S(=O)(=O)c3ccc4c(ccn4C)c3)CC2)cc1	·	·	0.8%	·
COc1ccc(C(=O)c2c3ccc(OC)cc3[n+]([O-])n2Cc2ccc(C(N)=O)cc2)cc1	?	?	-8.4%	-1.2%
COC(=O)c1ccccc1NC(=O)c1nc(-c2ccc(C)cc2)n2c1CCCCC2	·	·	-3.8%	·
O=C(NC1CCCCC1)C(c1cccnc1)N(C(=O)CCl)c1cccc(Cl)c1 (stereo unspecified)	?	?	3.98µM*	-14.3%
O=[N+]([O-])c1cccc(CNCc2ccccc2)c1	0.0%	-31.6%	7.5%	0.9%
COc1ccc(-c2cc3nc(C)c(CCC(=O)Nc4ccccc4C(C)=O)c(C)n3n2)c(OC)c1	·	·	11.3%	·
O=C1/C(=N/n2cnnc2)c2ccccc2N1Cc1ccccc1	-11.1%	9.28µM*	-15.3%	-27.0%
COc1ccc(C(=O)c2cn(Cc3ccccc3F)c3ccc(F)cc3c2=O)cc1	·	·	-4.3%	·
Cn1c(=O)oc2cc(S(=O)(=O)CCC(=O)N3CCN(c4ccccc4)CC3)ccc21	?	9.28µM*	-20.3%	-1.3%
CNC(=O)C1CCC(Cn2c(=O)c3sccc3n(CC(=O)Nc3ccc(C)c(C)c3)c2=O)CC1 (stereo unspecified)	·	·	-8.5%	·
Cc1ccc(C(=O)NNc2cc(N3CCCC3)nc(N3CCCC3)n2)cc1	4.65µM*	-7.6%	5.2%	-6.6%

Screening results from PubChem.
